# Most compounds without a hit are left out; they make up all but 2.8% or so of the library.
# dFosB act: activators of mouse delta FosB homodimer; purified delta FosB, TAMRA-CDK5 oligo fluorescence polarization; percent of positive-control signal above neutral wells; AID 493131; activation, % at 25 µM; hit rate 0.99% among 340,000;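 active means mean activation above about 17%, with every replicate also reaching it, limit read from the data, passing the limit was not always enough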
# CDK5 p35 inh: inhibitors of human CDK5/p35 kinase; Recombinant CDK5/p35, ADP-Glo luminescence, 60 min; inhibition, % at 10 µM; AID 488839; hit rate 0.01% among 330,000; Q00535+Q15078;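 active means highest replicate inhibition of at least 50% and at least 75% of replicates reaching 50%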;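 further: plate controls were DMSO neutral control for no effect and GW8510 at 10 µM for full effect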
# FGF22 binding: FGF22 (human) thermal shift binding; recombinant FGF22 thermal shift, SYPRO orange fluorescence; percent of sucrose octasulfate shift, DMSO zero; hit rate 1.5% among 340,000; activity (Tm shift, normalised), % at 9.99 µM;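 active means mean Tm shift, scaled 0 neutral to 100 positive control, at about 1.3% or above, every replicate too, limit read from the data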
# Target sequence (Q9HCT0 whole entry, looked up): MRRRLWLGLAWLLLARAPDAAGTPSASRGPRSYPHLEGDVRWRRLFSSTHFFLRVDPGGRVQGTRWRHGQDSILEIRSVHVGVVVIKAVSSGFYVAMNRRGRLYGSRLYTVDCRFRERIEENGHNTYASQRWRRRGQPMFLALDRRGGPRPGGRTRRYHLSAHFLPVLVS
# PvdQ inh: blocks Pseudomonas aeruginosa PvdQ acylase activity; purified PvdQ acylase, fluorescence plate reader; inhibition, % at 10 µM; hit rate 0.063% among 340,000; AID 488965; in the data active means inhibition above about 30%, passing the limit was not always enough;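 further: 0% = vehicle neutral wells and 100% = reference inhibitor wells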
# PglD inh: PglD (C. jejuni) enzyme inhibition. hit rate 0.098% among 360,000. purified PglD enzyme, DTNB colorimetric CoA detection. AID 602405. inhibition, % at 12.5 µM; in the data active means inhibition above about 16%, passing the limit was not always enough
# SIRT5 inh: sirtuin-5 (human) deacylase inhibition; hit rate 1.1% among 330,000; Q9NXA8; inhibition, % at 15 µM; Purified SirT5, succinyl-peptide AMC, trypsin-coupled fluorescence; in the data active means inhibition above about 15%
# Starred values were filed as active, the others as inactive; . = no result given; ! = a repeat was not active.
SMILES,dFosB act,CDK5 p35 inh,FGF22 binding,PvdQ inh,PglD inh,SIRT5 inh
O=C(O)c1cccc(N2C(=O)/C(=C/c3ccc(SCc4ccc(Cl)cc4)o3)SC2=S)c1,3,0,.,-1,.,21*
O=C(Nc1nccs1)C1CC(=O)N(Cc2ccco2)C1 (configuration not stated),0,1,43*,-15,.,-3
N#Cc1cccc(-c2ccc(C3[C@H]4CNC[C@@H]3N4S(=O)(=O)c3cccc(F)c3)cc2)c1 (some centres not stated),.,.,.,.,.,4
CN(C)CCCN(C(=O)c1ccco1)c1nc2ccc(Br)cc2s1,-31,-1,0,3,.,-3
COc1cccc(CNC(=O)C[C@@H]2C=C[C@@H](NC(=O)C3CC3)[C@@H](CO)O2)c1,.,.,0,.,0,0
Cc1ccc(C(=O)OCC(=O)Nc2ccccc2)cc1NC(=O)c1ccco1,27*,0,.,10,1,.
CCc1noc(C)c1C(=O)Nc1nc(-c2cccs2)cs1,-4,0,-1,-3,-1,15*
COc1ccc(-n2c(SCC(N)=O)nc3sc4c(c3c2=O)CCC4)cc1,5,0,43*,-28,13,-2
CCCN(C)C[C@H]1OCCCC[C@@H](C)Oc2ccc(NS(=O)(=O)c3c(C)noc3C)cc2C(=O)N([C@@H](C)CO)C[C@H]1C,.,.,0,.,.,3
Cc1c(Cl)c(=O)n2c(=O)c(Cl)c(C)n12,-1,-1,44*,0,-10,-4
COc1ccc(CNC(=O)COC(=O)c2c(-c3c(F)cccc3Cl)noc2C)cc1OC,-8,1,.,-9,-7,.
CC(CC(=O)NCc1ccc(Cl)cc1)S(=O)(=O)c1ccc2c(c1)NC(=O)CO2 (configuration not stated),-10,1,0,-5,1,-5
O=S(=O)(Nc1cc(Sc2ncn[nH]2)c(O)c2ccccc12)c1ccccc1,-6,6,43*,9,.,1
CC1CCN(c2nc(N3CCCCC3)nc(N3CCCCC3)n2)CC1,0,0,43*,-5,-2,-5
Cc1nn(-c2ccccc2)c(C)c1/C=C1\C(=O)N(C)C(=S)N1C,-8,0,43*,-3,.,2
O=C(COc1ccccc1Br)Nc1ccccc1C(F)(F)F,-9,-1,43*,4,.,-1
CCC(=O)c1ccc(OCC(=O)N2CCCC2)c(OC)c1,-3,-1,44*,-12,.,-2
Cc1ccc(S(=O)(=O)N(C)CCN(C)S(=O)(=O)c2ccc(C)cc2)cc1,4,1,43*,2,.,.
CC(C)c1onc(C(=O)N2CCN(C(c3ccccc3)c3ccccc3)CC2)c1[N+](=O)[O-],4,0,0,3,1,-3
COC(=O)c1ccc2c(c1)nc(C)n2CCO,-6,1,.,7,4,.
Cc1cc2nc(CCl)cc(=O)n2[nH]1,-5,-1,0,-6,.,-2
CC(C)CC#Cc1ccc2c(c1)O[C@@H](CN(C)S(=O)(=O)c1cccc(F)c1)[C@@H](C)CN([C@H](C)CO)S2(=O)=O,.,.,0,.,-2,20*
CN(C)Cc1cn(CC[C@@H]2CC[C@H](NC(=O)Nc3ccccc3F)[C@H](CO)O2)nn1,.,.,0,.,0,-14
CCNC(=O)COc1ccc(CC)cc1,3,1,0,-5,.,0
O=C(COC(=O)c1cc(S(=O)(=O)N2CCOCC2)ccc1Cl)NC1CCCCC1,.,.,43*,.,-1,.
C[C@@H]1CN([C@H](C)CO)C(=O)c2cc(NS(=O)(=O)c3ccc(Cl)cc3)ccc2O[C@@H](C)CCCCO[C@@H]1CN(C)Cc1ccc2c(c1)OCO2,.,.,.,.,9,19*!
C[C@H](CO)N1C[C@H](C)[C@@H](CN(C)Cc2ccc(-c3ccccc3)cc2)Oc2ccc(NS(=O)(=O)c3ccccc3)cc2CC1=O,.,.,-1,.,-3,18*

# From PubChem
